LmPK inh = blocks Leishmania mexicana pyruvate kinase activity | Q27686 | purified LmPK, Kinase-Glo ATP luminescence, 1 h | Potency, µM (highest dose often 57.5 µM), without a hit: at the top dose activity change, negative = inhibition, most hits filed as inhibitors | 290,000 compounds, 0.37% hits; note: potency is the fitted concentration of half-maximal effect; % is set by controls: 0 for no effect and ±100 for the full control effect
Target sequence (Q27686 whole entry, looked up): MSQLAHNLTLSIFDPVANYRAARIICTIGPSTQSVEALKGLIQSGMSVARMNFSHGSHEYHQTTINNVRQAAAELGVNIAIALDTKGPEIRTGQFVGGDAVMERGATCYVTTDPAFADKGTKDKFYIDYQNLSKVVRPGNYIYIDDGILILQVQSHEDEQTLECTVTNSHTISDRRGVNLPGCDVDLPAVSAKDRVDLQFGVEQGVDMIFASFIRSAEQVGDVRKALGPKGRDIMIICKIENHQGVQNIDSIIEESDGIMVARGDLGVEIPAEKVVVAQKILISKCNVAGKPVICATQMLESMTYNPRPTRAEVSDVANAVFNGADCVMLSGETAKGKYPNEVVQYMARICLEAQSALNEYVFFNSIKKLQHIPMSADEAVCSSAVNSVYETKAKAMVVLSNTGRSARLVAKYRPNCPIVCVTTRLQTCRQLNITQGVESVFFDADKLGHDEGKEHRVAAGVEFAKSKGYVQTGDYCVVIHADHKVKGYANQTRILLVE
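Screened at intermediate enzyme activity to detect both inhibitors and activators: LmPK at 0.1 nM, with a 0.5 nM enzyme column as activation reference. PEP 0.5 mM, ADP 0.1 mM; ATP detected by luminescence after 1 h.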
Shiga inhibitor = blocks Shiga toxin action in Vero cells; Vero cells, Shiga toxin protein synthesis inhibition reporter; inhibition, % at 38.7 µM; 290,000 compounds, 9.2% hits; in the data active = inhibition mostly above about 28%, no sharp cut-off; inactive = mostly below about 43%; note: 0% is about no effect
SARS PLpro yeast = inhibitors of SARS-CoV papain-like protease in yeast | Potency, µM (highest dose often 32.9 µM), inactives show at the highest dose activity, positive = growth rescue, hits mostly activators | 330,000 compounds, 0.19% hits | S. cerevisiae expressing SARS-CoV PLpro, growth rescue; calls by dose curve; note: potency is the fitted concentration of half-maximal effect; 0% is about no effect; nearly all actives have a fitted effect of over 55% in size
NS1 function inh = inhibitors of influenza NS1 protein function; Potency, µM (series often up to 46.1 µM), without a hit: at the top dose activity, positive = more growth; 270,000 compounds, 0.4% hits; AID 2326; calls by dose curve; note: potency is the fitted concentration of half-maximal effect; actives are rising curves; nearly all actives have a fitted effect of over 50% in size
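S. cerevisiae expressing influenza A NS1, grown in glucose, washed, then diluted 1:100 into pH 6.0 -URA galactose medium with 23 nl compound. Growth recovery read as OD600; NS1-free strain serves as control.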
Tb PYK inh = blocks Trypanosoma brucei pyruvate kinase | Q57TT1 | TbPYK enzyme, Kinase-Glo Plus ATP luminescence, 45 min | Potency, µM (titrated, usually from 76.8 µM), for the others: top-dose activity, negative = inhibition, hits mostly inhibitors | 410,000 compounds, 0.12% hits | AID 624173; note: potency is the fitted concentration of half-maximal effect; % is set by controls: 0 for no effect and ±100 for the full control effect; nearly all actives have a fitted effect of over 50% in size
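Quantitative HTS: titrated library compounds versus trypanosomal pyruvate kinase in TEA buffer (pH 7.2) containing KCl, MgCl2, BSA and Tween-20. Reactions were initiated with ADP, 130 uM final. Kinase-Glo Plus luminescence was read after 45 min at RT.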
CHX counter = affects cycloheximide protein synthesis inhibition readout, counter-screen. cell reporter, cycloheximide protein synthesis inhibition counterscreen. 300,000 compounds, 12% hits. max response, %. AID 2314; in the data active = max response mostly above about 13%, no sharp cut-off; inactive = mostly below about 14%; note: read at 38.3 µM for the half of the compounds with a filed dose; 0% is about no effect
* hit, by the source's call; ? = inconclusive; . = no result given; + = active, no number; [ ] = another dose, or the depositor's remark. Only a selection was taken, and hits are over-represented in it overall. Unless noted, calls come from the whole dose curve; as a rule, active = well fitted curve in the direction sought with a large enough effect; inconclusive = small, poorly fitted or top-dose-only effect, or another doubt; inactive = no such curve, though single readings can be large; an effect the other way counts as inactive or inconclusive.

SMILES | LmPK inh | Shiga inhibitor | SARS PLpro yeast | NS1 function inh | Tb PYK inh | CHX counter
Cc1ccc(Nc2nc(/N=C/NO)n[nH]2)cc1C | 18% | 65* | -3% | . | -3% | 27*
Clc1ccccc1/C=N/Nc1cc(N2CCOCC2)ncn1 | 1% | 33 | 0% | 0% | -11% | 32
Cc1nnc(Nc2ccc(F)cc2)c2ccccc12 | -11% | 17 | 0% | 0% | 8% | -2
O=C(Cc1ccccc1)N(Cc1cccnc1)c1nc2c(F)cc(F)cc2s1 | . | . | . | . | -3%[15.4 µM] | .
CS(=O)(=O)c1ccc(CNC(=O)C2(C(F)(F)F)C/C(=C\Cc3ccccc3)CCCO2)cc1 (configuration not stated) | . | -2 | . | . | 2% | -1
COc1cccc(C(=O)NCCS(=O)(=O)NCCc2ccccc2)c1 | . | . | 1% | . | 0% | .
CCC[C@H]1CN(c2ccc(Br)cc2)C(=O)[C@@H]1CC(=O)NC | . | . | . | . | 2% | .
CC(C)c1ccc(C2c3[nH]c4ccccc4c3C[C@H]3C(=O)N(c4ccccc4C(=O)N4CCC[C@@H]4C(=O)O)C(=O)N23)cc1 (some centres not stated) | 3% | 8 | 4% | 11% | 1% | -1
Cc1ccccc1OCC(=O)N1CCN(C(=O)COc2ccccc2C)CC1 | -3% | 1 | 2% | 2% | 1% | 2
O=C(Nc1ccccc1Cl)O/N=C/c1ccc(F)cc1 | . | . | . | . | 0% | .
N#CC1(c2ccc(NC(=O)c3ccccc3)cc2)CCCC1 | ? | 135* | -9% | 3% | . | 47*
CC(=O)c1c(C)[nH]c(C(=O)OCc2cccc(Cl)c2)c1C | 7% | 82* | -6% | . | 2% | 36*
Fc1cccc(CSc2nc3ccncc3[nH]2)c1 | -15% | 50* | -9% | -45% | -2% | 32*
c1ccc(-c2cc(N3CCCCC3)ncn2)cc1 | -1% | 62* | -6% | -33% | -1% | 41*
O=C(NCCN1CCOCC1)c1sc2cc(Cl)ccc2c1Cl | 1% | 45* | -3% | -12% | 3% | 17*
O=C(Nc1ccccc1C(=O)NCc1ccccc1)C1=CSCCO1 | -4% | -6 | -5% | 10% | 0% | -4
C=C(C)CNC(=S)N/N=C(\C)c1ccc(OC)cc1 | 2% | 9 | -29% | -17% | -4% | 6
COc1ccccc1OCc1ccc(C(=O)OCC2CCCO2)o1 (configuration not stated) | -4% | 23 | -2% | -9% | -4% | 41*
COc1cccc(CNC(=O)N[C@@H](CC(C)C)C(=O)O)c1 | 2% | -13 | -3% | 8% | -5% | -7
O=C(N/N=C/c1ccc(-c2cccc([N+](=O)[O-])c2)o1)c1cccs1 | 13% | 6 | 0% | 6% | -7% | 13*
O=C(Nc1ccc(Br)cc1)c1cccc(OC(=S)N2CCOCC2)c1 | 4% | 50* | -4% | 2% | -10% | 19*
O=C(Nc1ccc(NC(=O)c2ccccc2Cl)nc1)c1ccco1 | -2% | 69* | -2% | -36% | -20% | 17*
CCOc1ccc(OCCSc2nc(C)cc(=O)[nH]2)cc1 | 2% | 124* | -1% | -13% | ? | 30*
COc1ccc2[nH]c(C(=O)Nc3ccc(C)c(F)c3)cc2c1 | 0% | 69* | 0% | -2% | -9% | 36*
CCOC(=O)C(Cc1c[nH]c2ccccc12)NC(=O)c1ccccc1Br (configuration not stated) | -4% | 53* | -3% | 11% | 3% | 37*
SMILES | LmPK inh | Shiga inhibitor | SARS PLpro yeast | NS1 function inh | Tb PYK inh | CHX counter
COc1ccc(-c2cn3c(n2)sc2cc(C(=O)NCCc4ccc(OC)cc4OC)ccc23)cc1 | . | . | . | . | -3% | .
CNC(=O)c1cnc2sc(N3CCCCCC3)nn2c1=O | . | . | . | . | 2% | .
COC(=O)C(Cc1c[nH]c2ccccc12)NC(=O)CNC(C)=O (configuration not stated) | 5% | -20 | 18% | -1% | -5% | -3
COc1ccc2nc(SCC(=O)c3ccco3)[nH]c2c1 | -24% | 63* | 2% | -4% | -8% | 48*
Cc1ccc(C(C)C)c(OCC(=O)Nc2ccc(O)c(-c3nc4cc(Cl)ccc4o3)c2)c1 | . | . | . | . | -4% | .
CC(C)N1C(=O)S/C(=C/c2ccc3c(c2)n(C)c(=O)n3C)C1=O | -1% | -4 | 6% | 6% | 3% | -4
O=C(Nc1ccon1)c1ccccc1Cl | -3% | 30 | -3% | -9% | 0% | 19
O=C(Nc1sc2c(c1C(=O)O)CCCC2)c1ccc(Cl)cc1 | 0% | 29 | -31% | -82% | 1% | 19*
Cc1c(C)c2c(OCC(=O)NCc3ccco3)cc3c(c2oc1=O)CCC(C)(C)O3 | 1% | -2 | 1% | 12% | 10% | 1
COc1cccc(CN(C)Cc2c(O)ccc3ccccc23)c1 | -1% | 24* | -3% | 9% | 0% | 26
CC(=O)c1ccc(N2CCN(S(=O)(=O)c3c(C)[nH]c(C)c3C(=O)N3CCCCC3)CC2)cc1 | 6% | 17 | 1% | -18% | 3% | 19*
N/C(=N\OC(=O)CSc1ccccc1)c1ccc([N+](=O)[O-])cc1 | 1% | 67* | -22% | -10% | -14% | 46*
COc1cccc(C=Nc2cc(C)cc(C)c2)c1O | -15% | -9 | 22% | 6% | 1% | -3
Cc1cccc(NC(=O)c2cn(-c3ccccc3)nc2-c2ccccc2)c1C | . | . | . | . | -3% | .
O=C(OCc1nnc(-c2ccccc2)o1)c1ccc2c(c1)OCCO2 | -2% | 45* | 0% | -41% | 2% | 22*
C=CCN1C(=O)/C(=C/c2ccc(OC(C)=O)c(OCC)c2[N+](=O)[O-])SC1=S | -12% | 103* | -4% | -11% | 4% | 27*
Cc1cc(NC(=O)C2CCCCC2)ncc1NC(=O)c1ccccn1 | -15% | 43 | 0% | -7% | -5% | 23
COc1cc(Br)c(C[N+]2(CCOCCC3CCC4CC3C4(C)C)CCOCC2)cc1OC (configuration not stated) | . | . | . | . | 0% | .
O=C(Nc1sc2c(c1C(=O)NC1CCCCC1)CCC2)c1ccco1 | 0% | 26 | . | -44% | 0% | 16
O=C(COC(=O)c1c(Cl)cccc1Cl)Nc1ccccc1Br | -7% | 18 | -24% | -17% | -1% | 26*
COC(=O)C1CCN(C(=O)c2oc3c(Cl)cc(C)cc3c2C)CC1 | -5% | 76* | -11% | -36% | -8% | 47*
Cc1ccc(-n2c(Cc3ccccc3)nnc2SCc2nc(-c3cccs3)no2)cc1C | . | . | . | . | -1% | .
O=C(c1ccc2c(c1)OCO2)N1CCC2(CC1)Oc1ccc(Cl)cc1C(=O)C21CC(c2ccccc2)=NO1 (configuration not stated) | 12% | -11 | 1% | 9% | 2% | -4
CC(NC(=O)c1ccco1)C(=O)N1CCN(S(=O)(=O)c2ccccc2C#N)CC1 (configuration not stated) | . | . | 7% | . | -7% | .
O=C(O)c1cc(N/N=C/c2cccc3ccccc23)ccc1Cl | 0% | 114* | 2% | 14% | 0% | 103*
COc1ccc(N2CCN(C(=O)CCc3c(C)nn(-c4ccc(N5CCCC5)nn4)c3C)CC2)cc1 | . | . | . | . | -1% | .
